This assay in a line: NCI Yeast Anticancer Drug Screen. Data for the cln2 rad14 strain (AID 165).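 Further: 0% = growth equal to vehicle treated cultures.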 The settings on record: S. cerevisiae cln2 rad14 strain, active compounds read high. As for the experimental part: Growth inhibition of yeast strains with defined genetic alterations is measured as a screen for potential anti-cancer activity. Selected strains with alterations in DNA damage repair or cell cycle control were exposed to compounds and growth inhibition was measured relative to vehicle treated controls. The strain used in this assay is cln2 rad14

[1] abbreviates: at 5.0 µM (retest, dose inferred, filed as 0.5).
Where [2] appears, read: at 50.0 µM (retest, dose inferred, filed as 5.0).

Each structure is given as a SMILES string. This is part of a sample that, as a whole, favours compounds with a hit. Of some 79,000 tested, about 15% had one in any assay. Values without a mark were called inactive. Active and inactive are the calls of the source. No stated cut-off is given here; in the data, active means growth inhibition above about 70%; inactive means the rest.

Consider `O=c1c2ccccc2nc(-c2ccc(Cl)cc2)n1O`, for which the growth inhibition under setting [1] was -23%, the growth inhibition under setting [2] was 84% (active) and the growth inhibition (at 50.0 µM) was 87.8% (active).

Regarding `COc1ccc2c(c1)CCCC(Br)C2=O` (configuration not stated), the growth inhibition under setting [1] is 39%, the growth inhibition under setting [2] is 59% and the growth inhibition (at 50.0 µM) is 34.3%.

For the molecule `CN(CCOc1ccc(Cl)cc1)CCOc1ccc(Cl)cc1`, the growth inhibition is 11% under setting [1], 97% (active) under setting [2] and 99.5% (active) (at 50.0 µM).

For `C/C(=N/NC(=S)Nc1ccccc1C)c1ccccn1`, the growth inhibition by setting is: under setting [1], 12%; under setting [2], 14%; (at 50.0 µM) 87.5% (active).

With `Cc1cccc(C)c1NC(=O)CCC(=O)C(C)C(=O)c1ccc(O)cc1` (configuration not stated), the growth inhibition is -2% under setting [1], 2% under setting [2] and 50% (at 50.0 µM).

For the molecule `CCCCCCCCNCCCCCCCC`, the growth inhibition was 65% under setting [1], 100% (active) under setting [2] and 99.1% (active) (at 50.0 µM).

For the molecule `CC1(C)CC(=O)C(C(=O)Nc2cccs2)=C(O)C1`, the growth inhibition reads like this: under setting [1], 23%; under setting [2], 37%; (at 50.0 µM) 89.4% (active).

For `c1ccc2c(c1)ccn2CCc1c[nH]c2ccccc12`, the growth inhibition runs as follows: under setting [1], -1%; under setting [2], 52%; (at 50.0 µM) 91.7% (active).

As to `O=CC1(F)CC1(c1ccccc1)c1ccccc1` (configuration not stated), the growth inhibition by setting is: under setting [1], -1%; under setting [2], 2%; (at 50.0 µM) 23.8%.

Consider `COc1cc([C@@H]2c3cc4c(cc3[C@@H](NC(=O)NO)[C@H]3COC(=O)[C@H]23)OCO4)cc(OC)c1O`, for which the growth inhibition is 6% under setting [1], 9% under setting [2] and 1.4% (at 50.0 µM).

`C=CC(C)(C)N1C(=O)C(C(C)=O)=C(O)C1Cc1c[nH]c2ccccc12` (configuration not stated): the growth inhibition reads like this: under setting [1], -4%; under setting [2], 21%; (at 50.0 µM) 32.8%.

For the molecule `CCCCCCCN(CCCCCCC)CC(=O)c1ccc2cc(Cl)c3ccccc3c2c1`, the growth inhibition reads like this: under setting [1], 14%; under setting [2], 93% (active); (at 50.0 µM) 98.5% (active).

`CC(C)C(c1ccccc1)c1ccccc1`: the growth inhibition is, setting by setting: under setting [1], -52%; under setting [2], -33%; (at 50.0 µM) 16%.

As to `CCCCOc1ccc2nc(C)cc(N=[N+]=[N-])c2c1`, the growth inhibition is, setting by setting: under setting [1], 6%; under setting [2], 70% (active); (at 50.0 µM) 40.8%.

Source of the values: PubChem BioAssay (NCI).
